Bioassay records as filed in PubChem.
ClpP mod = qHTS Assay for Activators of ClpP. ATP-dependent Clp protease proteolytic subunit (Bacillus subtilis (strain 168)), P80244. purified B. subtilis ClpP, FRET peptide cleavage, 20 min. Potency, µM (top dose mostly 57.5 µM), for the others: at the highest dose activity change, negative = active. 340,000 compounds, 1.9% hits. AID 651965, 2013; active = well fitted falling curve with a large enough effect; inconclusive = small, poorly fitted or top-dose-only effect; inactive = no such curve, though single readings can be large or run the other way; also: the source files actives as falling curves though it sought activators and does not explain the sign; nearly all actives have a fitted effect of over 65% in size
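Buffer: 100 mM Tris/HCl pH8, 100 mM KCl, 0.05% low protease BSA, 2.5% glycerol, 0.01% Tween-20. ClpP 10 microg/mL final; 20 min RT; delta FRET normalized to ADEP and DMSO controls.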
TDP1 cell CPT = DT40-hTDP1 cell growth loss with CPT; chicken DT40 Tdp1-/-;hTDP1 cells + 20 nM CPT, ATP luminescence, 48 h; Potency, µM (top dose mostly 46.2 µM), for inactives: top-dose activity change, negative = growth inhibition, hits mostly inhibitors; 420,000 compounds, 12% hits; AID 686979; also: % is scaled to controls: 0 for no effect and ±100 for the full control effect; nearly all actives have a fitted effect of over 55% in size
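Chicken DT40 Tdp1-/- cells complemented with human TDP1, 400 cells/well, exposed to compounds plus 20 nM camptothecin for at least 48 h at 37 C; viability read as ATP content by CellTiter-Glo luminescence.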
TDP1 cell noCPT = qHTS for Inhibitors of human tyrosyl-DNA phosphodiesterase 1 (TDP1): qHTS in cells in absence of CPT; DT40 Tdp1-/- hTDP1 cells, no CPT, ATP luminescence, 48 h; 420,000 compounds, 15% hits; Potency, µM (highest dose often 46.2 µM), for inactives: at the highest dose activity change, negative = growth inhibition, actives largely listed as inhibitors; also: % is scaled to controls: 0 for no effect and ±100 for the full control effect; nearly all actives have a fitted effect of over 55% in size
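Chicken DT40 Tdp1-/- cells stably complemented with human TDP1 were seeded at 400 cells/well with DMSO in place of 20 nM camptothecin. After compound pinning, cells grew at least 48 hr at 37 °C; viability read by CellTiter-Glo luminescence.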
TDP1 inh = inhibitors of human tyrosyl-DNA phosphodiesterase TDP1; Q9NUW8; recombinant TDP1, AlphaScreen DNA substrate cleavage; Potency, µM (series often up to 130 µM), for the others: at the highest dose activity change, negative = inhibition, usual class: inhibitors; 350,000 compounds, 0.28% hits; AID 485290; also: % is scaled to controls: 0 for no effect and ±100 for the full control effect; nearly all actives have a fitted effect of over 40% in size
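Here, a 5' biotin and 3' phosphotyrosine-FITC DNA oligonucleotide reports Tdp1 activity: intact substrate bridges AlphaScreen beads, while cleavage leaves a 3' phosphate and drops signal. All incubations at room temperature.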
Starred values were filed as active, the others as inactive; [ ] = another dose, or the depositor's remark. A selection: hits, their analogues and other compounds. The true share with any hit is near 17%. Unless noted, calls follow the shape of the dose curve; as a rule, active = well fitted curve in the direction sought with a large enough effect; inconclusive = small, poorly fitted or top-dose-only effect, or another doubt; inactive = no such curve, though single readings can be large; an effect the other way counts as inactive or inconclusive. Potency is read from the fitted curve at half-maximal effect.

For C#CCN(C[C@H]1[C@H](OC(=O)NCCCCCC)[C@H](OC(=O)NCCCCCC)C[C@@H](C(=O)OC)[C@H]1C(=O)OC)S(=O)(=O)c1ccc(C)cc1 the results were ClpP mod -0.7%, TDP1 cell CPT 4.11µM* and TDP1 cell noCPT 5.8µM*.
`CCCCc1c(C)nn(-c2nnc3c4ccccc4n(C)c3n2)c1C` gave ClpP mod -1.2%, TDP1 cell CPT 23.1µM*, TDP1 cell noCPT 23.1µM* and TDP1 inh 2.0%.
`COc1ccccc1N1CCN(C(=O)CCCCCn2c(=S)[nH]c3cc4c(cc3c2=O)OCO4)CC1` gave ClpP mod -1.9%, TDP1 cell CPT inconclusive and TDP1 cell noCPT 10.3µM*.
For COc1ccc(C2c3ccccc3Oc3ncn(CCN4CCOCC4)c(=N)c32)cc1OC (stereo not given) the results were TDP1 inh -6.2%.
Cc1cc(C)cc(N/C(N)=N/c2nc(C)cc(C)n2)c1 was read as ClpP mod 0.4%, TDP1 cell CPT inconclusive, TDP1 cell noCPT inconclusive and TDP1 inh 0.0%.
Screening COC(=O)c1ccc(NC(=O)CN(Cc2ccccc2)S(=O)(=O)c2ccc(Cl)cc2)cc1 returned ClpP mod 0.3%, TDP1 cell CPT inconclusive and TDP1 cell noCPT inconclusive.
`CCOc1c(CNCCNC(=O)c2nonc2N)cccc1OC` gave ClpP mod 0.3%, TDP1 cell CPT inconclusive, TDP1 cell noCPT -24.7% and TDP1 inh 3.0%.
Cc1ccc(Sc2cnn(-c3ccccc3)c(=O)c2Cl)cc1 was read as ClpP mod -1.6%, TDP1 cell CPT inconclusive, TDP1 cell noCPT 29.1µM* and TDP1 inh 1.0%.
`COc1cc(C(=O)N2CCN(c3cc(Cl)ccc3Cl)CC2)cc(OC)c1OC` gave ClpP mod 0.3%, TDP1 cell CPT 0.517µM*, TDP1 cell noCPT 0.411µM* and TDP1 inh 0.0%.
For CCOc1ccc(C(=O)c2cn(Cc3ccc(OC)cc3)c3cc(OC)c(OC)cc3c2=O)cc1 the results were ClpP mod -0.7%, TDP1 cell CPT inconclusive, TDP1 cell noCPT 18.4µM* and TDP1 inh 4.6%.
Screening COc1ccc(S(=O)(=O)N2CCOC2CNC(=O)C(=O)NCCc2c[nH]c3ccccc23)cc1C (stereo not given) returned ClpP mod 0.9%, TDP1 cell CPT 23.1µM*, TDP1 cell noCPT 23.1µM* and TDP1 inh 5.3%.
O=[N+]([O-])c1cccc(C=NNc2ccccc2)c1 was read as ClpP mod 0.1%, TDP1 cell CPT -0.7% and TDP1 cell noCPT inconclusive.
O=[N+]([O-])c1ccc(N2CCN(C(=S)NC3CCCCC3)CC2)cc1 was read as ClpP mod -2.4%, TDP1 cell CPT 16.4µM*, TDP1 cell noCPT 9.2µM* and TDP1 inh 9.6%.
For COc1ccc(-c2nc(C)c(CCNC(=O)c3cccs3)s2)cc1OC the results were ClpP mod 4.5% and TDP1 inh -2.2%.
For CCN(CC(=O)Nc1ccc(NC(C)=O)cc1)C(=O)c1cccc(S(=O)(=O)N2c3ccccc3CC2C)c1 (stereo not given) the results were TDP1 cell CPT -4.1%, TDP1 cell noCPT -3.1% and TDP1 inh -0.5%.
Screening O=C(O)C1C2CCC(C2)C1C(=O)NCCc1ccccc1 (stereo not given) returned ClpP mod 1.5%, TDP1 cell CPT 3.2% and TDP1 cell noCPT 18.1%.
`COc1ccc(C(=O)c2cn(Cc3ccccc3F)c3cc4c(cc3c2=O)OCCO4)cc1OC` gave ClpP mod -1.0%, TDP1 cell CPT inconclusive, TDP1 cell noCPT 20.6µM* and TDP1 inh 9.2%.
Screening O=C(NNc1ccccc1C(F)(F)F)c1sccc1Br returned ClpP mod -0.8%, TDP1 cell CPT -4.7%, TDP1 cell noCPT -7.4% and TDP1 inh 8.2%.
For Cc1ccc(/C=C2\SC(N3CCN(C(c4ccccc4)c4ccccc4)CC3)=NC2=O)o1 the results were ClpP mod -2.6%, TDP1 cell CPT 14.6µM*, TDP1 cell noCPT 11.6µM* and TDP1 inh -2.7%.
CC(=O)CSc1nnc2[nH]c(=O)cc(N)n12 was read as ClpP mod 0.1%, TDP1 cell CPT 2.3%, TDP1 cell noCPT 0.0% and TDP1 inh -3.8%.
For COc1cc(CN(C(=O)COc2ccc(C)cc2)c2ccccn2)cc(OC)c1OC the results were ClpP mod 0.6%, TDP1 cell CPT 8.2µM*, TDP1 cell noCPT 9.2µM* and TDP1 inh -0.5%.
`O=C(NC(=S)N(Cc1ccccc1)Cc1ccccc1)C1CCCCC1` gave ClpP mod 1.1%, TDP1 cell CPT inconclusive, TDP1 cell noCPT 23.1µM* and TDP1 inh 1.0%.
Screening C=CCN(CC=C)S(=O)(=O)c1ccc(NC(=S)NC(=O)C2CC2)cc1 returned ClpP mod -3.2%, TDP1 cell CPT 23.1µM*, TDP1 cell noCPT 13µM* and TDP1 inh 1.3%.
CCN(CC1CCCN(CCc2cccc(F)c2)C1)C(=O)c1ccoc1C (stereo not given) was read as ClpP mod -1.5%, TDP1 cell CPT -22.7% and TDP1 cell noCPT -25.6%.
Screening CCCC(=O)c1ccc(N2CCN(S(=O)(=O)c3ccc(C)cc3)CC2)c(F)c1 returned ClpP mod -2.3%, TDP1 cell CPT inconclusive, TDP1 cell noCPT 7.08µM* and TDP1 inh 6.3%.
CC1(C(=O)NCc2cccc(Cl)c2)Cc2c(-c3ccc4c(c3)OCO4)ccnc2O1 (stereo not given) was read as ClpP mod 3.8%, TDP1 cell CPT 25.9µM* and TDP1 cell noCPT 16.4µM*.
`Cc1ccc(CSc2nc3ccccc3c(=O)n2CCCC(=O)NCc2ccco2)cc1` gave ClpP mod -0.6%, TDP1 cell CPT inconclusive, TDP1 cell noCPT 11.6µM* and TDP1 inh -3.1%.
`CCOc1ccccc1CNc1ccc2cc(S(=O)(=O)N3CCC(C)CC3)ccc2n1` gave ClpP mod 4.4%, TDP1 cell CPT inconclusive, TDP1 cell noCPT 23.1µM* and TDP1 inh 0.0%.
`CCc1ccc(NC(=O)c2ccc(NS(=O)(=O)c3c(C)noc3C)cc2)cc1` gave ClpP mod -5.7%, TDP1 cell CPT inconclusive, TDP1 cell noCPT inconclusive and TDP1 inh 4.7%.
`O=C(NCC(c1ccco1)N1CCc2ccccc2C1)c1ccc(Br)cc1` (stereo not given) gave ClpP mod 25.1µM*, TDP1 cell CPT inconclusive, TDP1 cell noCPT 23.1µM* and TDP1 inh -4.3%[0.505 µM].
Screening CCOc1cc(NC(=O)c2ccco2)c(OCC)cc1NC(=O)CCc1ccccc1OC returned ClpP mod -0.1%, TDP1 cell CPT 9.2µM*, TDP1 cell noCPT 7.31µM* and TDP1 inh 8.0%.
`C#CCN1C(=O)S/C(=C\c2ccc(-c3ccc(C(=O)O)cc3C)o2)C1=O` gave TDP1 cell CPT -1.0% and TDP1 cell noCPT 5.0%.
CCOC(=O)N1CCC(NC(=O)c2c(C)nn(-c3cccc(C)c3)c2-n2cccc2)CC1 was read as ClpP mod 1.2%, TDP1 cell CPT 20.6µM*, TDP1 cell noCPT 18.4µM* and TDP1 inh 10.5%.
O=C(Cn1ncc2c3ccccc3n(Cc3cccc(Cl)c3)c2c1=O)N1CCCCC1 was read as ClpP mod 0.2%, TDP1 cell CPT 20.6µM*, TDP1 cell noCPT 11.6µM* and TDP1 inh 7.6%.
